# Bioassay records deposited in PubChem BioAssay by National Center for Advancing Translational Sciences (NCATS).
# HT1080NT lethal = qHTS for induction of synthetic lethality in tumor cells producing 2HG: qHTS for the HT-1080-NT fibrosarcoma cell line. HT-1080-NT fibrosarcoma viability, CellTiter-Glo ATP luminescence, 48 h. 1.6% of 360,000 active. Potency, µM (highest dose often 46.1 µM), actives largely listed as cytotoxic;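 also: NT is the 2HG producing partner of a matched IDH1 knockdown line; nearly all actives have a fitted effect of over 55% in size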
#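 HT-1080-NT fibrosarcoma cells (2HG-overproducing), 750 cells/well in RPMI with 5% FBS, dosed after 2 h and incubated 48 h at 37C. CellTiter-Glo luminescence normalized to DMSO and no-cell wells; concentration-response curves fitted and classed.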
# HT1080 IDH1KD tx = qHTS for induction of synthetic lethality in tumor cells producing 2HG: qHTS for the HT-1080-IDH1KD cell line. HT-1080 IDH1 knockdown viability, ATP luminescence, 48 h. Potency, µM (titrated, usually from 46.1 µM), usual class: cytotoxic. 2% of 360,000 active. AID 686971, 2013
#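 HT-1080-IDH1KD cells (IDH1 knocked down), 750/well in RPMI with 5% FBS, treated with compound 48 h at 37 degrees C. Viability by CellTiter-Glo luminescence, normalised to DMSO and no-cell wells; concentration-response curves classed.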
# DT40 TDP1 CPT = qHTS for Inhibitors of human tyrosyl-DNA phosphodiesterase 1 (TDP1): qHTS in cells in presence of CPT | 12% of 420,000 active | chicken DT40 Tdp1-/-;hTDP1 cells + 20 nM CPT, ATP luminescence, 48 h | Potency, µM (series often up to 46.2 µM), usual class: inhibitors; also: nearly all actives have a fitted effect of over 55% in size
#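 Chicken DT40 Tdp1-/- cells stably complemented with human TDP1 were seeded at 400 cells/well in medium containing 20 nM camptothecin, exposed to pin-transferred compounds, and grown at 37 °C for at least 48 hr. Viability was read as ATP luminescence.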
# IL1B secr inh = qHTS for Inhibitors of Inflammasome Signaling: IL-1-beta AlphaLISA Primary Screen; THP-1 LPS/ATP IL-1B secretion, AlphaLISA, 16 h; stronger effect = lower value; activity change, % at 57.5 µM; 4.7% of 360,000 active; in the data active = activity change below about -50%; inconclusive = mostly about -30% to -49%
#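 Secreted IL-1B measured by AlphaLISA bead assay after 16 h compound exposure of THP-1 cells; compounds (final up to 57.5 uM) added 1 h before LPS (250 ng/mL) and ATP (1.25 mM) stimulation; lower signal means less secretion.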
# TDP1 cell noCPT = qHTS for Inhibitors of human tyrosyl-DNA phosphodiesterase 1 (TDP1): qHTS in cells in absence of CPT | 15% of 420,000 active | Potency, µM (highest dose often 46.2 µM), actives largely listed as inhibitors | DT40 Tdp1-/- hTDP1 cells, no CPT, ATP luminescence, 48 h; also: nearly all actives have a fitted effect of over 55% in size
#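 Camptothecin absent (DMSO only). Human TDP1-complemented DT40 knockout cells, 400 cells/well, 37 °C for minimum 48 hr; ATP measured via CellTiter-Glo, 30 min dark incubation, luminescence.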
# ELG1 DNA repair = qHTS screen for small molecules that inhibit ELG1-dependent DNA repair in human embryonic kidney (HEK293T) cells expressing luciferase-tagged ELG1 | HEK293T ELG1-luciferase reporter, luminescence, 16 h; DNA damage induced by 5-fluorouridine | 2.3% of 330,000 active | Potency, µM (top dose mostly 46.1 µM), actives largely listed as inhibitors; also: nearly all actives have a fitted effect of over 55% in size
#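 DMSO vehicle served as the neutral condition. Each well held 2,000 cells given 5-fluorouridine plus compound; after 16 hr at 37 °C/5% CO2, ONE-Glo was added and luciferase measured 30 min later.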
# Hits are given with their value; 0 = inactive; ? = inconclusive; - = not tested or not shown; [ ] = another dose, or the depositor's remark. Hits are enriched below; roughly 19% of the tested compounds scored in any of these assays. Unless noted, calls follow the shape of the dose curve; as a rule, active = well fitted curve in the direction sought with a large enough effect; inconclusive = small, poorly fitted or top-dose-only effect, or another doubt; inactive = no such curve, though single readings can be large; an effect the other way counts as inactive or inconclusive.
SMILES,HT1080NT lethal,HT1080 IDH1KD tx,DT40 TDP1 CPT,IL1B secr inh,TDP1 cell noCPT,ELG1 DNA repair
COc1ccc(C(=O)Nc2ccc3c(c2)n(C)c(=O)n3C)cc1OC,0,0,0,0,0,?
CCOc1ccccc1CNC(=O)c1ccccc1NC(=O)C1=CSCCO1,0,0,?,0,26µM,?
CCc1ccc(CNC(=O)c2ccc(CS(=O)(=O)Cc3ccccc3C)o2)cc1,-,-,20.6µM,-,20.6µM,-
Cn1nc(C(F)(F)F)c(-c2ccc(Br)cc2)c1NC(=O)c1cccnc1,0,?,?,0,13µM,0
Cn1c(SCC(=O)N/N=C/C=C/c2ccco2)nc2ccccc21,0,0,18.4µM,0,18.4µM,0
Cc1cccc(NC(=S)N(Cc2ccco2)C(C)c2cccs2)c1 (stereo not given),0,0,29µM,0,?,?
CCc1nn(CCCC(=O)N(C)Cc2ccccc2)c(=O)c2cc3occc3n12,0,0,16µM,0,?,0
COc1ccc(OC)c(NC(=O)Cn2cnc3ccc(S(=O)(=O)N4CCC(C)CC4)cc3c2=O)c1,-,-,23.1µM,-,?,-
CCN(CC)c1ccc(C2Nc3cccc4cccc(c34)N2)cc1,0,0,?,0,16.4µM,?
O=C(NC(=S)N(CCc1ccccc1)CCc1ccccc1)c1ccco1,0,0,18µM,0,12µM,0
CCCCn1nc2cc(C(=O)NCc3ccc(C(F)(F)F)cc3C(F)(F)F)ccc2c1OCC,0,0,?,0,?,0
N#C/C(=C\c1ccc(-c2cc(Cl)ccc2Cl)o1)C(=O)Nc1ccccc1C(=O)O,-,-,0,-,?,-
CCCNC(=O)C1CCN(S(=O)(=O)c2ccc3c(c2)CCCN3C(C)=O)CC1,-,-,0,-,?,-
COc1cccc(OC)c1/C(O)=C(\C#N)c1nc2ccccc2[nH]1,17.8µM,0,?,0,13µM,0
CCc1ccccc1S(=O)(=O)Cc1ccc(C(=O)NCCc2ccc(Cl)cc2)o1,-,-,?,-,18µM,-
O=C(NC1CCCCC1)C12CC3CC(C1)CC(n1cncn1)(C3)C2,0,0,0,0,0,0
CCCCC(CC)CNC(=O)CCCn1c(=O)[nH]c2ccsc2c1=O (stereo not given),-,-,15µM,-,?,-
CSc1ccccc1C(=O)OCC(=O)NC1CCS(=O)(=O)C1 (stereo not given),0,0,0,0,0,0
COc1ccc(C2CCCN2C(=O)Nc2ccc(C)c(C)c2)cc1OC (stereo not given),0,0,0,0,0,?
O=C(Nc1ccc(N2CCN(C(=O)c3ccccc3)CC2)cc1)c1cccs1,0,0,18.4µM,-58.6,20.6µM,?
O=C(Nc1ccc(S(=O)(=O)NC2=NCCCCC2)cc1)c1cccc(OC(F)F)c1,0,0,?,0,?,-
O=C(Nc1ccc(S(=O)(=O)N2CCCC2)cc1)c1cccs1,0,0,0,0,0,0
Cc1cc(Nc2ccc(F)cc2)c2ccccc2n1,0,0,?,0,?,-
C=CCN(c1ccccc1OC)S(=O)(=O)c1cccc(C(=O)OCC(=O)c2c[nH]c3ccccc23)c1,0,0,?,0,23.1µM,23.1µM
COc1cc(C)c(NC(=O)C2CCN(S(=O)(=O)c3cccs3)CC2)cc1OC,0[9.24 µM],0,0,0,0,0
CCOC(=O)c1ccc(NC(=O)Cn2c(=O)cc(C(F)(F)F)c3c(C)nn(C)c32)cc1,-,-,0,-,0,-
CCOC(=O)[C@@H]1[C@H]2COc3ccccc3[C@H]2N2C(=O)N(c3ccc(Cl)cc3)C(=O)[C@]12C,0,0,?,0,20.6µM,0
COc1cc(=O)n2c(c1C(=O)NC(C)c1ccco1)CCN(C(=O)c1ccccc1SC)CC2 (stereo not given),-,-,0,-,0,-
Cn1nc(-c2ccc(Cl)cc2)c2cc(C(=O)N3CCN(c4ccccc4)CC3)sc21,0,0,?,0,?,?
